Results: PubChem BioAssay (Tox21)
Inconclusive results are not listed. Activity calls are given as the source filed them. Unless noted, calls come from the whole dose curve; as a rule, active = well fitted curve in the direction sought with a large enough effect in the repeat runs; inconclusive = weak or mixed curves; inactive = no such curve, though single readings can be large; an effect the other way counts as inactive or inconclusive.

What was measured:
[1] = qHTS assay to identify small molecule antagonists of the thyroid receptor (TR) signaling pathway - cell viability counter screen (AID 743064); note: nearly all actives have a fitted effect of over 50% in size
In short: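 Plate GH3.TRE-Luc cells; incubate 4 h at 37 °C; add compound, then T3 to 1 nM final; incubate 23.5 h; add CellTiter-Fluor; incubate 30 min at 37 °C, 5% CO2; read fluorescence.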

[2] = qHTS assay to identify small molecule antagonists of the thyroid receptor (TR) signaling pathway (AID 743065); note: series mostly up to about 70 µM; nearly all actives have a fitted effect of over 55% in size
In short: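 Antagonism measured as loss of luciferase signal in GH3 cells stably carrying a TRE-luciferase reporter, co-treated with compound and T3 (1 nM final) for 23.5 h at 37 C. Viability was read in the same well by CellTiter-Fluor.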

[3] = test system: thyroid hormone receptor (rat, GH3 cells); assay: qHTS assay to identify small molecule agonists of the thyroid receptor (TR) signaling pathway (AID 743066; calls by dose curve)
[4] = qHTS assay to identify small molecule antagonists of the estrogen receptor alpha (ER-alpha) signaling pathway using the BG1 cell line - cell viability counter screen (AID 743081);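 note: compound given together with 17beta-estradiol as the ER stimulus; series mostly up to about 70 µM; nearly all actives have a fitted effect of over 45% in size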
Aromatase (Homo sapiens) = Aromatase (Homo sapiens) (UniProt P11511); assay: qHTS assay to identify aromatase inhibitors (AID 743083); note: series mostly up to about 70 µM; nearly all actives have a fitted effect of over 55% in size
[5] = target: Estrogen receptor (Homo sapiens) (UniProt P03372); assay: qHTS assay to identify small molecule antagonists of the estrogen receptor alpha (ER-alpha) signaling pathway (AID 743069; active = well fitted curve in the direction sought with a large enough effect in the signal ratio in the repeat runs, not every such curve was filed as active; the % refers to the signal ratio)
In short: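 ER-alpha-UAS-bla GripTite HEK293 line; 2% charcoal-stripped FBS overnight; plated, 4 hr 37C/5% CO2; cpd in DMSO + 17beta-estradiol, 18 hr 37C; LiveBLAzer B/G FRET substrate 2 hr RT; fluorescence intensity.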

[6] = qHTS assay to identify small molecule antagonists of the estrogen receptor alpha (ER-alpha) signaling pathway - cell viability counter screen (AID 743074; calls by dose curve;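 note: HEK293 cells carrying ER-alpha-UAS-bla reporter stimulated with 17beta-estradiol; nearly all actives have a fitted effect of over 45% in size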)
[7] = target: Estrogen receptor (Homo sapiens) (UniProt P03372); assay: qHTS assay to identify small molecule agonists of the estrogen receptor alpha (ER-alpha) signaling pathway (AID 743075; calls by dose curve;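 note: HEK293 GripTite cells with ER-alpha and UAS-driven beta-lactamase reporter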)
[8] = target: Estrogen receptor (Homo sapiens) (UniProt P03372); assay: qHTS assay to identify small molecule agonists of the estrogen receptor alpha (ER-alpha) signaling pathway using the BG1 cell line (AID 743079); note: nearly all actives have a fitted effect of over 20% in size
[9] = qHTS assay to identify small molecule antagonists of the estrogen receptor alpha (ER-alpha) signaling pathway using the BG1 cell line (AID 743080; calls by dose curve;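 note: BG1 cells stimulated with 17beta-estradiol alongside compound; series mostly up to about 70 µM; nearly all actives have a fitted effect of over 25% in size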)
In short: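 After 5 days in phenol-red-free 10% charcoal-stripped FBS medium, BG1-Luc-4E2 cells were seeded, left 24 h at 37 C, co-treated with compounds and 17beta-estradiol for 21.5 h, then assayed for viability and luciferase.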

Measured: Potency

Sequence of Estrogen receptor (Homo sapiens) (P03372 whole entry, looked up): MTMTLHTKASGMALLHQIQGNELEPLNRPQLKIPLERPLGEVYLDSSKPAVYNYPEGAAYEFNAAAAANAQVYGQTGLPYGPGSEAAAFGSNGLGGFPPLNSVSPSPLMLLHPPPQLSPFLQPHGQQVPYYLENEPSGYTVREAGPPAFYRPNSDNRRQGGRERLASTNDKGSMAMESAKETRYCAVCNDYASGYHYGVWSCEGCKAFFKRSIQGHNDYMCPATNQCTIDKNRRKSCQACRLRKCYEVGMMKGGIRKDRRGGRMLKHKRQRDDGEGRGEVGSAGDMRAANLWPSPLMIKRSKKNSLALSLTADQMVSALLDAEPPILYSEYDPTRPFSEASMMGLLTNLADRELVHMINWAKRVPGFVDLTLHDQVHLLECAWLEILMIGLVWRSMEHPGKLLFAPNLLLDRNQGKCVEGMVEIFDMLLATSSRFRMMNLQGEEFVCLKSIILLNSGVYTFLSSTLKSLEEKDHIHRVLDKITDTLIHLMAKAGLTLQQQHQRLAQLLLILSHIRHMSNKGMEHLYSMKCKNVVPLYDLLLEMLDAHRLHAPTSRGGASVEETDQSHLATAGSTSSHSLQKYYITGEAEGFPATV
Sequence of Aromatase (Homo sapiens) (P11511 whole entry, looked up): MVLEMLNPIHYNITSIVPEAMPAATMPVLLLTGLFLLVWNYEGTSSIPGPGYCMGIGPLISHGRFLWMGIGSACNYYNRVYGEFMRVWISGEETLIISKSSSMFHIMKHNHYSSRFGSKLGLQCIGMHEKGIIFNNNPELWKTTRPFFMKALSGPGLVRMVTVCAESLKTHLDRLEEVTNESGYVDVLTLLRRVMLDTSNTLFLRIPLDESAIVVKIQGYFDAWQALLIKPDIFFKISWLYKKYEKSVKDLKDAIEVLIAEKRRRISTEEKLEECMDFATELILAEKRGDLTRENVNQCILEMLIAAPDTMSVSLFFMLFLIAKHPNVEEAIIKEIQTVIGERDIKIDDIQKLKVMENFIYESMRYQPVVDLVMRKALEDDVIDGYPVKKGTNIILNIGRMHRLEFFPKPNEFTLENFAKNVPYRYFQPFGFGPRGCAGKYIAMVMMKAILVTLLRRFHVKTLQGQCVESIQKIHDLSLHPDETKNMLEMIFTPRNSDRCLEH

CCCCOC(=O)C(=O)OCCCC
inactive: [1] | [2] | [3] | [4] | Aromatase (Homo sapiens)

CCOC(=O)OCC/C(SC(=O)OCC)=C(\C)N(C=O)Cc1cnc(C)nc1N
inactive: [1] | [2] | [3] | Aromatase (Homo sapiens)

O=C(O)c1c(Cl)ccc(Cl)c1Cl
not listed: [3]
inactive: all other assays above

C=C(C)[C@@H]1CC[C@@H](C)C[C@@H]1O
inactive: [1] | [6] | [4] | Aromatase (Homo sapiens)

CCOc1ccc(NC(=O)OC(C)C)cc1OCC
inactive: [1] | [2] | [3] | [6] | [4] | Aromatase (Homo sapiens)

O=C(O)C(=O)Nc1cccc(-c2nn[nH]n2)c1
inactive: [1] | [2] | [3] | [6] | Aromatase (Homo sapiens)

CCC(=O)OCCC(C)CCC=C(C)C (stereo not drawn)
inactive: [1] | [2] | [3] | [6] | [4] | Aromatase (Homo sapiens)

CCOC(=O)CC(CC(=O)OCC)(OC(C)=O)C(=O)OCC
inactive: [1] | [2] | [3] | [6] | [4] | Aromatase (Homo sapiens)

C=C(C)C(=O)OC1CC(C)CC(C)(C)C1 (stereo not drawn)
inactive: [1] | [2] | [3] | [6] | [4] | Aromatase (Homo sapiens)

CCN(CCO)c1cccc(C)c1
not listed: [2] | [3] | [5]
inactive: all other assays above

CCNC(=O)/C=C/c1cccc(Br)c1
inactive: [1] | [6] | [4] | Aromatase (Homo sapiens)

CC(C)COC(=O)COc1ccc(Cl)cc1Cl
inactive: [1] | [2] | [3] | [6] | [4] | Aromatase (Homo sapiens)
